In PubChem BioAssay (NCI):
Values joined by “and” are separate entries in the source; they are usually repeats but may differ in a detail not shown here. Equal values may be shown once. This is part of a sample that, as a whole, favours compounds with a hit. Of some 79,000 tested, about 15% had one in any assay. Unmarked numbers belong to inactive results. Active and inactive are the calls of the source. Cut-off read from the data, not from the text of the source: active = growth inhibition above about 70%; inactive = the rest.

assay: NCI Yeast Anticancer Drug Screen. Data for the bub3 strain (AID 167); conditions: S. cerevisiae bub3 mutant strain, at 50.0 µM, active compounds read high
Method in brief: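 Growth of a checkpoint-deficient yeast mutant is measured after compound exposure. Values represent inhibition relative to vehicle.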

Row | SMILES | growth inhibition
1 | NC1(P(=O)(O)O)CCCCC1 | -31.6%
2 | CC([NH-])C[NH-].CC([NH-])C[NH-].[Co].[NH2-].[NH2-] (stereo not given) | 35.2%
3 | Cc1cccc(-n2c(C)nc3ccccc3c2=O)c1C | -0.6%
4 | CN1CCOC(c2ccccc2)c2ccsc2CC1 (stereo not given) | 9.4%
5 | Cc1cccc(C)c1N | 1.7%
6 | O=C(Cc1cccc([N+](=O)[O-])c1)Nc1cccc(S(=O)(=O)F)c1 | 16.6%
7 | O=C1/C(=C\c2cc3ccccc3c3ccccc23)N2CCC1CC2 | -3.1%
8 | CCCCCC[C@@H](O)[C@@H]1C2=C(C[C@H]([C@H](O)[C@@H]3CC=CC(=O)O3)CC3=C(C(=O)OC3=O)[C@@H]1O)C(=O)OC2=O | 16.7%
9 | CCCO[As](=O)(OCCC)OCCC | 24.1%
10 | COc1ccc(C(=O)Cc2c(C(=O)c3ccccc3)c3ccccc3n2C(=O)c2ccccc2)cc1 | -23.4%
11 | CC(N)Cc1ccc(Cl)cc1 (stereo not given) | -14.9%
12 | CCC1CN2CCC3(C(=O)Nc4ccccc43)C2CC1/C(=C/OC)C(=O)OC (stereo not given) | 13.7%
13 | CCC[CH2][Sn]([CH2]C)([CH2]C)[CH2]C | 20.9%
14 | C/C(=N\N(C)C)C(CN1CCCCC1)C(c1ccccc1)c1c(O)c2ccccc2oc1=O (stereo not given) | 30.1%
15 | CCCCCCCCCCCCCC[As](=O)(O)O | 4.5%
16 | CN1CCC2=C(c3ccccc3)c3ccccc3C2C1 (stereo not given) | 3.8%
17 | [CH3][Sn]1([CH3])[O]C(=O)c2ccccc2C(=O)[O]1 | -13.4%
18 | CN1CCc2c([nH]c3ccccc23)C1 | 1.2%
19 | Cc1ccc(OP(=O)(Oc2ccc(C)c(C)c2)Oc2ccc(C)c(C)c2)cc1C | 5.2%
20 | [O-][N+]12CCCCC1C1CC(C2)C2CCCC(c3ccccc3)N2C1 (stereo not given) | -28%

Row | SMILES | growth inhibition
21 | Cc1cccc(NC(=O)CCl)c1 | 21.9%
22 | COC(C(=O)C(O)C(C)O)C1Cc2cc3cc(OC4CC(OC(C)=O)C(OC5CC(O)C(OC)C(C)O5)C(C)O4)cc(O)c3c(O)c2C(=O)C1OC1CC(OC2CC(OC3CC(C)(O)C(OC(=O)C(C)C)C(C)O3)C(O)C(C)O2)C(O)C(C)O1 (stereo not given) | -19.4% and 35.5%
23 | CCOP(=O)(OCC)/C(C#N)=C/c1cn(C)cn1 | -4.65%
24 | OCN1CCC23c4c5ccc(O)c4OC2C(O)C=CC3C1C5 (stereo not given) | 20.1%
25 | C/C=C(\C)C(=O)OC1CCN2CC=C(COC(=O)C(O)(C(C)O)C(C)(C)O)C12 (stereo not given) | 6.25%
26 | ClCCN(CCCl)c1ccc(N=Cc2ccccc2)cc1 | 19.4%
27 | Cn1c(O)c(C=N)c(=O)n(C)c1=O | 0.8%
28 | O=P1(C(Cl)Cl)OCCCO1 | -0.15%
29 | CN(C(=O)Oc1ccccc1)c1ccc(S(=O)(=O)F)cc1 | 98.5% (active)
30 | CC(C)=NNC1=NC(CC(C)C)P(=O)(NCCCCNP2(=O)SC(NN=C(C)C)=NC2CC(C)C)S1 (stereo not given) | -11.3%
31 | O=C([O-])C(F)(F)F.O=[N+]([O-])O.[Co+3].[NH2-].[NH2-].[NH2-].[NH2-].[NH2-] | 5%
32 | ClCCN(CCCl)c1ccc(-c2csc(Cc3ccccc3)n2)cc1 | -4.3%
33 | CCOc1ccc2c(N/N=C/c3ccc(N(CCCl)CCCl)cc3)cc(C)nc2c1 | 95.7% (active)
34 | C[CH2][Sn]([CH2]C)([O]c1cccccc1=O)[O]c1cccccc1=O | 7.8%
35 | COc1cc(C(=O)O)cc(OC)c1OC | 2.05%
36 | CN(C)/N=C(\CCN1CCCC1)CC(c1ccccc1)c1c(O)c2ccccc2oc1=O (stereo not given) | 49.9%
37 | Cn1c(=S)[nH]n(CCOc2ccccc2)c1=S | 3.45%
38 | CC(C)(NC1=NCCO1)c1ccccc1 | -13.7%
39 | c1cc[c]([Ge]([c]2ccccc2)[c]2ccccc2)cc1.c1cc[c]([Ge]([c]2ccccc2)[c]2ccccc2)cc1 | 4.8%
40 | C/C=C/C=C\C=C/C(O)CC(OP(=O)(O)O)C(C)(O)/C=C/C1CC=CC(=O)O1 (stereo not given) | -3.35%
